Values joined by “and” are separate entries in the source; they are usually repeats but may differ in a detail not shown here. Equal values may be shown once. Active and inactive are the calls of the source.
Tests used:
[1] = optical density shifts of acrAB sulA E. coli – strain DRC41, OD650, 48 h, E. coli filamentation inducer project, primary screen (AID 1152); conditions: higher = more signal, called active from +8 up or from −8 down;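 also: E. coli MC1000 strain DRC41 lacking acrAB efflux pump and sulA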
[2] = probe aLefty1 binding on compound microarray – biochemical, small-molecule microarray, 635/667 nm fluorescence, primary screen (AID 1153); conditions: higher = more signal;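 also: score merges spot fluorescence with signal-to-noise ratio from the scanned slide images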
[3] = plasmodial surface anion channel blockers, osmotic lysis – cell-based, P. falciparum Indochina, OD700, 1 h, primary screen (AID 1154); conditions: P. falciparum Indochina infected RBC osmotic lysis, higher = more signal, called active from +8 up or from −8 down
[4] = plasmodial surface anion channel blockers, osmotic lysis – cell-based, P. falciparum Indochina, OD700, 2 h, primary screen (AID 1155);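 also: lysis reports solute entry through the parasite surface anion channel PSAC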; conditions: P. falciparum Indochina infected erythrocytes, higher = more signal, called active from +8 up or from −8 down
[5] = changes in parasitized red cell lysis, either direction – P. falciparum Indochina, OD700, 3 h, PSAC antagonist project, primary screen (AID 1156); conditions: P. falciparum-infected erythrocytes, osmotic lysis, higher = more signal, called active from +8 up or from −8 down
[6] = plasmodial surface anion channel blockers, osmotic lysis – cell-based, P. falciparum Indochina, OD700, 18 h, primary screen (AID 1157); conditions: P. falciparum Indochina infected erythrocytes, osmotic lysis OD700, 18 h; higher = more signal, called active from +8 up or from −8 down
[7] = S6 kinase pathway phospho-S6 level changes – cell-based, A549, cytoblot, luminescence, serum-stimulated, primary screen (AID 1158); conditions: 5 h, higher = more signal;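 also: serum-stimulated A549 lung adenocarcinoma cells; signal is phosphorylated S6 detected by cytoblot immunostaining with HRP secondary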
[8] = target: NADPH oxidase 2 (Homo sapiens) (UniProt P04839); test: compounds shifting NOX2 Amplex Red fluorescence – cell-based, HEK293-NOX2, PMA-stimulated, NOX inhibitor project, primary screen (AID 1159); conditions: 45 min, higher = more signal, called active from +8 up or from −8 down; also: test concentration not given here
NADPH oxidase 2 (Homo sapiens), sequence (P04839 whole entry, looked up): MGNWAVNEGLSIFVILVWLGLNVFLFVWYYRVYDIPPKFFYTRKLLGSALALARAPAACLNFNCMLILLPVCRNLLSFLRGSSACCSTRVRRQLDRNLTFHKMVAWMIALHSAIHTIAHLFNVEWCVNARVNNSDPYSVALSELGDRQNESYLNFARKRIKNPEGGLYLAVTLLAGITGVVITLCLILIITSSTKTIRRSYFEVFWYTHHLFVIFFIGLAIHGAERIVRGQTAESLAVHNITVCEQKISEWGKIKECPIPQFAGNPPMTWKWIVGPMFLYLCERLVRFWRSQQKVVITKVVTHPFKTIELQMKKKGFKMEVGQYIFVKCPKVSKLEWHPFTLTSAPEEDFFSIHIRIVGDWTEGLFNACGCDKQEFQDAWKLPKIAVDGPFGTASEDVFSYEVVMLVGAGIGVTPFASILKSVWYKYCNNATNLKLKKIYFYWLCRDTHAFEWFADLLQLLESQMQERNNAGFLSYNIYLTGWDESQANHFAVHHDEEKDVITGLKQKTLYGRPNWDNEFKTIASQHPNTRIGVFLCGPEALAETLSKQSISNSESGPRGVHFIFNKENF

[9] = target: NADPH oxidase 4 (Homo sapiens) (UniProt Q9NPH5); test: compounds shifting NOX4 Amplex Red fluorescence – cell-based, HEK293-NOX4, tetracycline-induced, NOX inhibitor project, primary screen (AID 1160); conditions: HEK293-NOX4, Amplex Red H2O2 fluorescence, 45 min; higher = more signal, called active from +8 up or from −8 down
NADPH oxidase 4 (Homo sapiens), sequence (Q9NPH5 whole entry, looked up): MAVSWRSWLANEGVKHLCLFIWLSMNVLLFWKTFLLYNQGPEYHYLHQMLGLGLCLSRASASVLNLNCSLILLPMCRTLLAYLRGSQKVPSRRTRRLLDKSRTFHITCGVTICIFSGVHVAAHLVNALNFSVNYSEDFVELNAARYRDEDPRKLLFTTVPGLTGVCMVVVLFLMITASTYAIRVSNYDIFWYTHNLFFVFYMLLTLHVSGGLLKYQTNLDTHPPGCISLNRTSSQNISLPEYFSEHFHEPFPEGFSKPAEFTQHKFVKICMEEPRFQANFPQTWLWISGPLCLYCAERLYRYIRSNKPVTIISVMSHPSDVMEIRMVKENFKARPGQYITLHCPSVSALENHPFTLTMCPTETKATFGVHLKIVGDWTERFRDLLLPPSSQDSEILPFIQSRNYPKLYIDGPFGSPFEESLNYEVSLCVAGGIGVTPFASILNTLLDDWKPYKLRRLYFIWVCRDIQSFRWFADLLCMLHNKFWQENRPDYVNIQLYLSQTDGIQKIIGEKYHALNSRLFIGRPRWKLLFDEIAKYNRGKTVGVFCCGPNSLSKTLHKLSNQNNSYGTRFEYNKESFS

[10] = target: NADPH oxidase 5 (Homo sapiens) (UniProt Q96PH1); test: compounds shifting NOX5 Amplex Red fluorescence – cell-based, HEK293-NOX5, NOX inhibitor project, primary screen (AID 1161); conditions: HEK293-NOX5, ionomycin, 45 min, higher = more signal
NADPH oxidase 5 (Homo sapiens), sequence (Q96PH1 whole entry, looked up): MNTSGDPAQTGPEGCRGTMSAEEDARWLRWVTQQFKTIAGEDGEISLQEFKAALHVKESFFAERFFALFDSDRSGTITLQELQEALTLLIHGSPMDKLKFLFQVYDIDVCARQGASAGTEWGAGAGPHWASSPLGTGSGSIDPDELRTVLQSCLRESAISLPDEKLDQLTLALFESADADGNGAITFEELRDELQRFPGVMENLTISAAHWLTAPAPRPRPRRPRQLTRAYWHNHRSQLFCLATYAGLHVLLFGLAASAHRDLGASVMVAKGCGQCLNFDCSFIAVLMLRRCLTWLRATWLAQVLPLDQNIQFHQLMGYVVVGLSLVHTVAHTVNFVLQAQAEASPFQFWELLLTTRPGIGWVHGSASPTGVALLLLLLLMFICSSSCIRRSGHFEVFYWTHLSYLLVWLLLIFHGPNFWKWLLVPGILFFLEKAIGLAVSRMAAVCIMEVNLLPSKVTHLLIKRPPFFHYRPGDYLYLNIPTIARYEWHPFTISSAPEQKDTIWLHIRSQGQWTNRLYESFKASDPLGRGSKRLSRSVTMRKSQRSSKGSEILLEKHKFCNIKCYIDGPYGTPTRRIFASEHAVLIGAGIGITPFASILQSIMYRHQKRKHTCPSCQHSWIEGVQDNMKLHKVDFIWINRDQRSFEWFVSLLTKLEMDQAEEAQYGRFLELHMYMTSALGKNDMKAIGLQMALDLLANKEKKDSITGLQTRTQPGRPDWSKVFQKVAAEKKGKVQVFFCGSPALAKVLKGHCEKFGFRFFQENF

[11] = compound effects on lung adenocarcinoma cell viability – A549, calcein-AM fluorescence, 48 h, basal, profiling panel (AID 1162); conditions: higher = more signal; also: test concentration not given here
[12] = compound effects on differentiated 3T3-L1 adipocyte viability – cell-based, 3T3-L1 adipocytes, calcein-AM fluorescence, 48 h, basal, profiling panel (AID 1163); conditions: 3T3-L1 adipocytes viability, higher = more signal; also: test concentration not given here
[13] = compound effects on hepatocellular carcinoma cell viability – HepG2, calcein-AM fluorescence, 48 h, basal, profiling panel (AID 1164); conditions: higher = more signal; also: test concentration not given here
[14] = compound effects on multiple myeloma cell viability – MM1S, calcein-AM fluorescence, 48 h, basal, profiling panel (AID 1165); conditions: higher = more signal; also: test concentration not given here
[15] = calcein-AM signal in unstimulated myeloma cells – cell-based, calcein-AM fluorescence, 48 h, PK04 Diversity Set, profiling panel (AID 1166); conditions: RPMI8226 myeloma viability, higher = more signal;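 also: cells grown under basal conditions without added stimulus; test concentration not given here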
[16] = JC-1 mitochondrial signal, unstimulated HepG2 cells – cell-based, JC-1 fluorescence, 24 h, 100 nL compound, profiling panel (AID 1167); conditions: HepG2 mitochondrial potential, higher = more signal; also: test concentration not given here
[17] = JC-1 mitochondrial signal, unstimulated adipocytes – cell-based, JC-1 fluorescence, 3T3-L1 adipocytes, 24 h, 100 nL compound, profiling panel (AID 1168); conditions: JC-1 mitochondrial fluorescence, higher = more signal, called active from +8 up or from −8 down; also: test concentration not given here
[18] = JC-1 mitochondrial signal, unstimulated myeloma cells – cell-based, JC-1 fluorescence, RPMI8226, 24 h, 100 nL compound, profiling panel (AID 1169); conditions: JC-1 mitochondrial potential fluorescence, higher = more signal; also: test concentration not given here
[19] = JC-1 mitochondrial signal, unstimulated MM1S myeloma – cell-based, JC-1 fluorescence, 24 h, 100 nL compound, profiling panel (AID 1170); conditions: MM1S mitochondrial potential, higher = more signal; also: test concentration not given here
[20] = resazurin metabolic signal in A549 cells – cell-based, resazurin fluorescence, 24 h, PK04 Diversity Set, profiling panel (AID 1171); conditions: A549 viability, higher = more signal, called active from +8 up or from −8 down; also: test concentration not given here

| SMILES | z-score [1] | composite z-score [2] | z-score [3] | z-score [4] | z-score [5] | z-score [6] | z-score [7] | z-score [8] | z-score [9] | z-score [10] | z-score [11] | z-score [12] | z-score [13] | z-score [14] | z-score [15] | z-score [16] | z-score [17] | z-score [18] | z-score [19] | z-score [20] |
| --- | --- | --- | --- | --- | --- | --- | --- | --- | --- | --- | --- | --- | --- | --- | --- | --- | --- | --- | --- | --- |
| C[C@@H]1CC[C@H]2C(=O)NC[C@@H](O)CN2[C@H]1c1ccc(Br)cc1 | -1.08 (inactive) and -0.445 (inactive) | -0.426 and -0.017 | 0.211 (inactive) and -0.0955 (inactive) | -0.0378 (inactive) and 0.0974 (inactive) | -0.114 (inactive) and -0.125 (inactive) | -0.218 (inactive) and 0.0277 (inactive) | 0.53 and -0.753 | -0.807 (inactive) and 0.12 (inactive) | 0.283 (inactive) and 0.229 (inactive) | 0.646 and 0.135 | -0.179 and 0.44 | -0.856 and 0.491 | -0.141 and 0.284 | 0.211 and -0.52 | -0.239 and -0.0289 | -0.606 and 0.493 | -0.455 (inactive) and 0.104 (inactive) | -0.606 and 0.0684 | 0.0814 and -0.633 | 0.153 (inactive) and -0.285 (inactive) |
| C=CCN(C(=O)C1N(C(C)(C)CO)C(=O)C2C(C(=O)O)C3C=CC21O3)C(C)(C)C (stereo not given) | -0.497 (inactive) and 0.156 (inactive) | 0.0026 and -0.316 | -0.455 (inactive) and -0.501 (inactive) | 0.222 (inactive) and 0.135 (inactive) | -0.67 (inactive) and -0.452 (inactive) | 0.11 (inactive) and -0.11 (inactive) | -0.356 and -0.316 | 0.849 (inactive) and 0.0709 (inactive) | -1.48 (inactive) and -2.38 (inactive) | 0.103 and -0.476 | -0.209 and -0.173 | -0.72 and 0.343 | 0.384 and 0.816 | 0.676 and 0.647 | 0.0691 and 0.0574 | -0.896 and 0.142 | -0.308 (inactive) and 0.228 (inactive) | 0.669 and -0.287 | 0.88 and 0.351 | -0.777 (inactive) and -0.128 (inactive) |
| C[N+](C)(C)CCCCNC(=O)[C@H]1C[C@H]2C(=O)N[C@@H](CCCC[N+](C)(C)C)C(=O)N2[C@H]1c1cccc(OCCO)c1 | -0.398 (inactive) and -0.737 (inactive) | 0.266 and -0.483 | 1.37 (inactive) and 2.16 (inactive) | 0.244 (inactive) and 0.944 (inactive) | -0.706 (inactive) and 0.0108 (inactive) | 0.155 (inactive) and 0.23 (inactive) | 0.2 and -0.314 | -0.187 (inactive) and -1.8 (inactive) | -0.217 (inactive) and -0.934 (inactive) | 0.0197 and 0.0552 | -0.663 and -0.261 | -0.488 and -0.571 | -1.13 and -0.231 | -0.485 and -1.67 | 0.267 and 0.461 | -1.2 and -0.91 | -0.0125 (inactive) and 0.0612 (inactive) | -0.117 and 0.49 | -0.199 and -0.118 | -0.964 (inactive) and -0.711 (inactive) |
| CCCC[C@@H]1CN2[C@H](c3ccc(Br)cc3)[C@@H](C)CC[C@H]2C(=O)O1 | 0.469 (inactive) and -0.0124 (inactive) | -0.308 and -0.0132 | 1.56 (inactive) and 1.12 (inactive) | 0.395 (inactive) and 0.586 (inactive) | 1.2 (inactive) and -0.241 (inactive) | 0.492 (inactive) and 0.318 (inactive) | 0.57 and -0.262 | 0.203 (inactive) and -0.527 (inactive) | 0.332 (inactive) and -0.0635 (inactive) | -0.884 and -1.79 | 1.03 and 0.449 | -1.1 and -0.272 | 0.155 and 0.493 | -1.36 and -0.797 | 0.969 and 0.24 | 0.134 and -1.42 | -0.299 (inactive) and -0.848 (inactive) | -0.187 and -0.361 | -1.19 and 1.26 | 0.301 (inactive) and 1.49 (inactive) |
| C=CCN(CCCC)C(=O)C1N(CCCCCCO)C(=O)C2C(C(=O)O)C3C=CC21O3 (stereo not given) | -0.91 (inactive) and -0.81 (inactive) | -0.31 and -0.101 | 0.153 (inactive) and -0.368 (inactive) | -0.0395 (inactive) and 0.354 (inactive) | -0.661 (inactive) and -0.802 (inactive) | -0.11 (inactive) and -0.0605 (inactive) | -0.686 and -0.762 | 0.634 (inactive) and 0.835 (inactive) | -0.159 (inactive) and -0.18 (inactive) | 0.75 and 1.01 | -0.835 and -0.441 | 0.221 and -0.0736 | -1 and -0.393 | 0.62 and 1.32 | 0.646 and -0.44 | -0.253 and -0.939 | 0.051 (inactive) and -0.617 (inactive) | 0.221 and 0.855 | -0.00969 and -0.273 | -0.59 (inactive) and -0.439 (inactive) |
| C=CCN(C(=O)C(c1cccs1)N(CCOCCO)C(=O)/C=C\C(=O)O)c1ccc(OC)cc1 (stereo not given) | 3.55 (inactive) and 2.87 (inactive) | -0.262 and -0.142 | 0.195 (inactive) and -0.888 (inactive) | -0.567 (inactive) and -0.967 (inactive) | 0.0684 (inactive) and -1.43 (inactive) | -0.922 (inactive) and -0.842 (inactive) | 2.24 and 0.28 | 0.118 (inactive) and -0.448 (inactive) | -0.578 (inactive) and -1.19 (inactive) | -0.0456 and 0.0347 | 0.995 and 1.98 | 0.372 and -0.509 | 1.23 and 0.751 | 1.3 and 1.57 | 0.566 and 0.95 | 0.506 and 1.39 | -2.4 (inactive) and 1.53 (inactive) | -0.0898 and 0.302 | -1.19 and 0.702 | 0.18 (inactive) and 0.294 (inactive) |
